# ± gives the standard deviation. The full ranking holds about 3,700 sequences; the median of “pre-steady-state target cleavage rate” is about 0.02, and the highest 2% start at about 0.23. This excerpt belongs to a sample that is enriched for the highest values.
# Tested on: MILI (PIWIL2) piRISC loaded with Kctd7 piRNA (26 nt)
# Experiment: pre-steady-state target cleavage rate (min^-1); MIWI and MILI are mouse PIWI proteins and EfPiwi is from a freshwater sponge; tags in brackets are library labels; higher = faster piRNA-guided slicing of the target
# Details: guide: Kctd7 piRNA 5'p-UGUUAAUCUCUCAGAGAAGGUGACAG; auxiliary factor: 500 nM mouse GTSF1
# Experimental: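 Cleave-'n-Seq: a library of target RNAs (target site embedded in constant flanks, ACAGCATTCCGCGTTAGTGATATCCG... 5' flank; DNA-blocked outside the site) at 0.1 nM was incubated with 1 nM active mouse MILI or MIWI piRISC (synthetic 5'-monophosphorylated piRNA guide) with or without 500 nM mouse GTSF1 at 33 °C for 1 min to 16 h. Uncleaved targets were sequenced and normalised to non-target controls, and the pooled three trials were fitted to a burst-and-steady-state model to give the pre-steady-state cleavage rate (min^-1; k3 is constrained to at most 1e-4). Sequence is the target site only; target names encode pairing extent (gX:gY) and contiguous / 1-mismatch / 2-mismatch / bulge geometry. Fits with R² ≤ 0 are excluded.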
row,Sequence,pre-steady-state target cleavage rate
1,UAGUGACACACCUUCUCUGAUGAGAUUAACA,0.00949 ± 0.0043
2,UAGUCUGUCACCUUCUCUGAGAGAGUUAACA,0.297 ± 0.035
3,UAGUGUGUCACCUUGUCUGAGAGAUUAACA,0.134 ± 0.021
4,UAGUCAUGUCACCUUCUCUGAGAGAUUAACA,0.238 ± 0.023
5,UAGUGUGUCACCCUUCUCUGAGAGAUUAACA,0.104 ± 0.016
6,UAGUGACAGACCUUCUCUGAGAGAUUCAACA,0.177 ± 0.04
7,UAGUGAGUCACCUUCUCUGAGAGAUUAACCA,0.219 ± 0.017
8,UAGUCUGUCACCUUCUCUGAGAGAUAUAACA,0.235 ± 0.03
9,UAGUCUGUCACCUUCUCUGAGAGAUCUAACA,0.258 ± 0.054
10,UAGUGUGUCACCAACUCUGAGAGAUUUUGA,0.00551 ± 0.0041
11,UAGUGACACACCUUGUCUGAGACAUUAACA,0.0978 ± 0.026
12,UAGUGACAGUGGAAGUCUGAGAGUUAAACA,< 0.0001
13,UAGUGUGUCACCUACUCUGAGAGAUUAAGA,0.1 ± 0.023
14,UAGUCACUCACCUUCUCUGAGAGAUUAACA,0.207 ± 0.0095
15,UAGUGUGUCACCUUCUCUGAGAGUUUAUGA,0.0769 ± 0.038
16,UAGUGACUCACCUUCUCUGAGAGAUUUUCA,0.0728 ± 0.019
17,UAGUGUGUCACCUUCUCUGAGAGAUCUAACA,0.306 ± 0.071
18,UAGUGACACACCUUCUCUGAGAGAUAUUCA,0.0197 ± 0.0083
19,UAGUAUGUCACCUUCUCUGAGAGAUUAACA,0.211 ± 0.019
20,UAGUGAGUCACCUUCUCUGAGAGCUUAACA,0.155 ± 0.026
21,UAGUGACUCACGUUCUCUGAGAGAUUUACA,0.0554 ± 0.015
22,UAGUGAGUCACCUUCACAGAGAGAUUAACA,0.0664 ± 0.0081
23,UAGUGAGUGACCUUCUCUGAGACAUUAACA,0.0267 ± 0.0076

row,Sequence,pre-steady-state target cleavage rate
1,UAGUGAGUCACCUUCUCUGAGGAGAUUAACA,0.0247 ± 0.011
2,UAGUGUGUCACCUUCUCAGAGACAUUAACA,0.117 ± 0.025
3,UAGUGAGUCACCUUCUCUGAGAGAGUUAACA,0.257 ± 0.044
4,UAGUCUGUCACCUUCUCUGAGAGACUAACA,0.149 ± 0.027
5,UAGUGACAGUGGAAGAGUGAGGAGAUUAACA,< 0.0001
6,UAGUGAGUCACCUUCUCUGAGAGAAAAACA,0.0915 ± 0.023
7,UAGUGUGUCACCUUCUCUGAGAGUUUAACA,0.316 ± 0.078
8,UAGUGACAGACCUCUCUCUGAGAGAUUAACA,0.0375 ± 0.0076
9,UAGUCUGUCACCUUCUCUGAGAGAUUUUCA,0.12 ± 0.031
10,UAGUCAGUCACCUUCUCUGAGAGAUUAAGA,0.135 ± 0.024
11,UAGUCACACACCUUCUCUGAGAGAUUAACA,0.168 ± 0.011
12,UAGUGUGUCACCUUCUCUGAGAGAUUCAACA,0.219 ± 0.038
13,UAGUGACAGUCCUUCUCUGAUGAGAUUAACA,0.00278 ± 0.0025
14,UAGUCUGUCACCUUCUCUGAGAGAUUAACC [g2:g26:cont:t1C],0.173 ± 0.013
15,UAGUGACAGUCCUUCUCUGAGAGUAAUUGA [g8:g20:cont:t1A],< 0.0001
16,UAGUCUGUCACCUUCUCUGAGAGAUCAACA,0.114 ± 0.018
17,UAGUGACUCACCUUCUCUGAGAGAGUUAACA,0.118 ± 0.017
18,UAGUGACACACCUUCUCUGAGACAUUAACA,0.0514 ± 0.0091
19,UAGUGAGUCACCUUCUCUGAGAGAUGUAACA,0.312 ± 0.047
20,UAGUGACAGUGGAAGAGAGAGAGAUUGAACA,< 0.0001
21,UAGUGACUCACCUUCUCUGAGAGAUUAUACA,0.114 ± 0.021
22,UAGUGACAGACGCUUCUCUGAGAGAUUAACA,0.0399 ± 0.0079
23,UAGUGUGUCACCUUCUCUGAGAGAUUACA,0.122 ± 0.036

row,Sequence,pre-steady-state target cleavage rate
1,UAGUGACCCACCUUCUCUGAGAGAUUAACA,0.286 ± 0.039
2,UAGUCUGUGACGUUCUCUGAGAGAUUAACA,0.147 ± 0.01
3,UAGUCUCUCACCUUCUCUGAGUGAUUAACA,0.00476 ± 0.0037
4,UAGUCUGUCACCUUCUCUGUGAGUUUAACA,0.0314 ± 0.0059
5,UAGUGUGUCACCUUCUCGAGAGAUUAACA,0.0644 ± 0.013
6,UAGUCUGUCACCUUCUCUGAGAGGAUUAACA,0.174 ± 0.019
7,UAGUCUGUCACCUUGCUCUGAGAGAUUAACA,0.299 ± 0.059
8,UAGUGUGUCACCUUCUCUGAGAGAUGUAACA,0.159 ± 0.029
9,UAGUGUGUCACCUUCUCUGAGAGAUUUAACA,0.391 ± 0.052
10,UAGUGACAGUGCUUCUCUGAGAGAUUAACC [g2:g19:cont:t1C],0.0223 ± 0.0053
11,UAGUGUGCCACCUUCUCUGAGAGAUUAACA,0.227 ± 0.023
12,UAGUGACACACCUUCUCUGAGAGAUUCACA,0.258 ± 0.057
13,UAGUGACACACCUUCUCUGAGAGAUUUAACA,0.243 ± 0.023
14,UAGUGUGUGACCUUGUCUGAGAGAUUAACA,0.0744 ± 0.014
15,UAGUGACACACCUUCUCUCAGACAUUAACA,0.0383 ± 0.011
16,UAGUGACAGUGCUUCUCUGAGAGAAUUAACA,0.0127 ± 0.0041
17,UAGUGUGUCACCUACUCUGAGAGAUUUUGA,0.0414 ± 0.016
18,UAGUGUGUCACCUUCUCUGAGAGAUUAAUCA,0.18 ± 0.032
19,UAGUGAGUCACCUUCUCUGAGAGUUUAACA,0.277 ± 0.061
20,UAGUCAGUCACCUUCUCUGAGAGUUUAACA,0.261 ± 0.041
21,UAGUGUCUCACCUUCUCUGAGAGAUUUACA,0.196 ± 0.043
22,UAGUGAGUCACCUUCUCUGAGAGAAUUAACA,0.318 ± 0.059
23,UAGUGACUCACCUUCUCUGAGAGUUAAACA,0.0666 ± 0.014

row,Sequence,pre-steady-state target cleavage rate
1,UAGUGAGUCACCUUCUGCUGAGAGAUUAACA,0.264 ± 0.058
2,UAGUGUGUCACCUUCUCUGAGAGUUUUACA,0.14 ± 0.046
3,UAGUGUGUCACCUUCUCUGAGAGAUUUACA,0.266 ± 0.047
4,UAGUGAGUCACCUUCUCUGAGAGAUUAAUCA,0.292 ± 0.053
5,UAGUCUGUCACCUUCUCUGAGAGAUAACA,0.0928 ± 0.025
6,UAGUGUGUCACCUUCUCUGAGAGUUAACA,0.194 ± 0.055
7,UAGUCUUCACCUUCUCUGAGAGAUUAACA,0.213 ± 0.019
8,UAGUGUGACACCUUCUGUGAGAGAUUAACA,0.123 ± 0.015
9,UAGUGUGUCACCUUCUCUGAGAAAUUAACA,0.112 ± 0.019
10,UAGUCUGUCACCUUCUCUGAGAGUAUUAACA,0.173 ± 0.013
11,UAGUGAGUCACCUUCUCUCAGAGUUUAACA,0.0248 ± 0.0099
12,UAGUGAGUCACCUUCUCUGAGAGAUUACACA,0.187 ± 0.038
13,UAGUGUGUCACCUUCUCUGAGAGAUUAAUA,0.236 ± 0.037
14,UAGUGGGUCACCUUCUCUGAGAGAUUAACA,0.175 ± 0.01
15,UAGUGAGUCACCUUCUCUGAGAGAUCAACA,0.0788 ± 0.025
16,UAGUGUGUCACCUACUCUGAGAGAUUUACA,0.25 ± 0.052
17,UAGUGUGAGACCUUCUCUGAGAGAUUAACA,0.101 ± 0.0091
18,UAGUGACAGACCUUCUCUGAGAAAUUAACA,0.0522 ± 0.015
19,UAGUGUGUCACCUUCUCUGAGAGAUUAAACA,0.214 ± 0.029
20,UAGUCUGUCCACCUUCUCUGAGAGAUUAACA,0.15 ± 0.018
21,UAGUGUGUCACCUUUCUCUGAGAGAUUAACA,0.187 ± 0.016
22,UAGUGAGUCACCUUCUCUGAGAAAUUAACA,0.132 ± 0.027
